# Results published in ChEMBL document CHEMBL3433997, “St. Jude Leishmania screening dataset” (2016).
# How the values were obtained:
# Format in all cases: functional
# [1] = molecular target: Solute carrier family 2, facilitated glucose transporter member 1 (Homo sapiens) (UniProt P11166); assay: ST_JUDE_LEISH: Cytotoxicity at 2uM final concentration against transgenic Leishmania Mexicana promastigotes LmGLUT1 that are glucose transport deficient and complemented with the human glucose transporter GLUT1. Activity is measured by DNA content using SYBR green in vitro
# [2] = molecular target: Hexose transporter 1 (Plasmodium falciparum) (UniProt O97467); assay: ST_JUDE_LEISH: Cytotoxicity at 2uM final concentration against transgenic Leishmania Mexicana promastigotes LmPfHT that are glucose transport deficient and complemented with the Plasmodium falciparum hexose transporter. Activity is measured by DNA content using SYBR green in vitro
# [3] = molecular target: Glucose transporter (Leishmania mexicana) (UniProt O61059); assay: ST_JUDE_LEISH: Cytotoxicity at 2uM final concentration against transgenic Leishmania Mexicana promastigotes LmGT2 that are glucose transport deficient and complemented with the L. Mexicana glucose transporter 2. Activity is measured by DNA content using SYBR green in vitro
# Sequence of Solute carrier family 2, facilitated glucose transporter member 1 (Homo sapiens) (P11166 whole entry): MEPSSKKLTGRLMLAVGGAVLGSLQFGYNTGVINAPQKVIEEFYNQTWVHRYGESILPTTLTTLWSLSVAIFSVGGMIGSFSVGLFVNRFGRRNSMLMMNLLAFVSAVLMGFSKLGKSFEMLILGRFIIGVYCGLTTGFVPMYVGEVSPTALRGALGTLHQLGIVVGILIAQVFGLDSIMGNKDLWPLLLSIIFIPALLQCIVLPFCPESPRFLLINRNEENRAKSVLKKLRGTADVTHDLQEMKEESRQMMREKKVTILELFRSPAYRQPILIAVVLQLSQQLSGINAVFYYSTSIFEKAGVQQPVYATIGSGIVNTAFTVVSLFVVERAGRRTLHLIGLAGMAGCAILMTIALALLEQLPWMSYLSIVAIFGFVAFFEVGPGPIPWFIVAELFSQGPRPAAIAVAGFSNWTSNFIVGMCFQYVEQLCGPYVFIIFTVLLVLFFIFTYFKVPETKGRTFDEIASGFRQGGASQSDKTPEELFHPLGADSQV
Structure (SMILES),inhibition [1],inhibition [2],inhibition [3]
Cc1ccc2c(c1)C1(CC(=O)N(CCc3scnc3C)C1=O)C(=O)N2Cc1ccccc1 (stereo unspecified),2.62%,3.66%,3.42%
NC(=O)c1c(Cl)nc2ccccc2c1Cl,4.35%,4.69%,4.04%
CCN(CC)CCN(Cc1ccc(-c2ccc(C(F)(F)F)cc2)cc1)C(=O)c1ccc(-c2ccc(C#N)cc2)cc1,2.48%,0.49%,2.37%
CC(C)C[C@H](NC(=O)c1cc2ccccc2s1)C(=O)N[C@H]1CCN(Cc2ccc(OC[C@@H]3CCCN3C)c3ccccc23)C1,3.88%,5.05%,2.71%
CCOc1ccc2ccccc2c1C(=O)Nc1cc(C)nn1-c1nc(C)cc(=O)[nH]1,49.6%,44.4%,20.4%
CCn1c(-c2nonc2N)nc2c(-c3cccc(NC(=O)Nc4ccccc4OC)c3)ncc(OCCCN)c21,2.94%,3.41%,3.42%
COC(=O)c1cccc(CNCc2cccc(-c3ccc(-c4nc5ccccc5[nH]4)cc3)c2)c1,5.57%,5.76%,2.19%
Cc1ccc(NC(=O)c2ccc(-c3cc4cc(Cl)c(Cl)cc4[nH]3)cc2)cc1OCCN1CCCC1,-0.06%,-0.67%,0.15%
O=C(/C=C/c1ccc(Cl)c(Cl)c1)NCCCCCN1CCCN(C(=O)Nc2ccc(C(F)(F)F)cc2)CC1,2.96%,2.53%,5.5%
CCS(=O)(=O)c1ccc(/C(=N/OC)c2ccc[nH]2)cc1,0.36%,0.06%,0.42%
Cc1ccc(S(C)(=O)=O)cc1/C=C/C(=O)O,9.4%,8.46%,10.4%
Nc1nc(N)c2c(Sc3ccccc3)cccc2n1,3.38%,3.48%,2.7%
COc1ccc(CC(=O)Nc2ccc(-c3cccc(-c4nc5cccc(C)c5[nH]4)c3)cc2)cc1O,3.89%,5.29%,5.34%
CN(C)c1ccc(CN2CCCC(CNC(=O)c3ccc(-c4cccc(C(F)(F)F)c4)s3)C2)cc1 (stereo unspecified),1.33%,1.64%,-0.14%
COc1ccc(S(=O)(=O)N(CC(=O)NN=C(C)c2cccs2)c2cc(C)cc(C)c2)cc1OC,0.78%,2.03%,-1.17%
CC(N)(Cc1ccc(O)cc1)c1nnn[nH]1 (stereo unspecified),-0.06%,1.3%,-0.23%
CC(C)c1ccc(O)cc1Nc1ccnc2ccc(C(F)(F)F)cc12,1.29%,-0.72%,-0.66%
O=C(Nc1ccc2c(c1)CCC2)c1cccc(N2CCN(c3ccncc3)CC2)c1,1.86%,4.51%,1.58%
COc1ccc(CN2CCC(CNCC(c3ccccc3)c3ccccc3)CC2)cc1,3.54%,3.87%,2.23%
Cc1cc(C)c2nc(N3CCC(C(=O)NCCCN4CCC(N5CCCCC5)CC4)CC3)sc2c1,1.45%,2.91%,0.65%
CCCCCCCCOc1c(OCC)cc(Cc2cnc(N)nc2N)cc1OCC,13.7%,7.75%,2.94%
CN1CCCC1CCCOC(=O)c1ccc(N)cc1 (stereo unspecified),3.24%,3.07%,2.42%
Nc1ncc(-c2cccc(F)c2)cc1-c1nc2cc(F)ccc2[nH]1,4.17%,11.1%,6.56%
O=C(Nc1cccc(CN2CCN(Cc3ccc(O)cc3)CC2)c1)c1cccc(C(F)(F)F)c1,6.03%,6.51%,4.56%

Structure (SMILES),inhibition [1],inhibition [2],inhibition [3]
N=C(N)Nc1nc(-c2ccc(NC(=N)N3CCC[C@H]3CN3CCCC3)cc2)cs1,-0.01%,-0.2%,-0.7%
CCn1c(-c2nc(-c3ccnc(N4CCN(C)CC4)c3)cnc2N)nc2cc(S(C)(=O)=O)ccc21,36.5%,45.3%,20.7%
c1ccc2nc(NCCCCCCCCNc3ccc4ccccc4n3)ccc2c1,5.37%,3.68%,4.58%
COc1ccc(CNCc2ccc(-c3ccc(-c4nc5cccc(C)c5[nH]4)s3)cc2)cc1,18.1%,13.2%,12.6%
CC(C)(C)c1ccc2[nH]c(-c3ccc(C(=O)NCc4cccc(C(F)(F)F)c4)cc3)nc2c1,-0.02%,0.63%,3.09%
O=C(NCCCCN1CCN(c2nsc3ccccc23)CC1)c1ccccc1C(=O)NCCCCN1CCN(c2nsc3ccccc23)CC1,2.17%,-0.52%,-0.08%
CC(C)OCCCNC(=O)c1nc(-c2cccc(C(F)(F)F)c2)sc1C(C)C,3.62%,4.03%,4.46%
COc1cc(CCNC(=O)Cc2ccc3ccccc3c2)ccc1OCc1ccccc1,1.9%,1.88%,0.92%
COc1cccc(-c2ccc(C(=O)NCC3CCCN(Cc4cccc(C(F)(F)F)c4)C3)s2)c1 (stereo unspecified),2.94%,-4.36%,5.79%
Cc1ccccc1C1CCN(c2ncc(C(=O)Nc3ccccc3)cc2Cl)CC1,0.8%,0.4%,-6.29%
N#Cc1ccc2c(c1)CN(CCC1CCC(NC(=O)c3cc4cc(OC(F)(F)F)ccc4[nH]3)CC1)CC2 (stereo unspecified),3.11%,2.72%,0.85%
Cc1[nH]c(C)c(-c2ccc(OCc3cc(C(F)(F)F)cc(C(F)(F)F)c3)nc2)c(=O)c1Br,10.1%,10.2%,2.99%
CC(C)CNCc1cccc(-c2ccccc2CNC2CCN(Cc3ccccc3)CC2)c1,5.47%,4.95%,7.56%
O=C(Nc1ccc(OC2CCN(Cc3ccc(F)cc3)C2)c(Cl)c1)c1ccco1 (stereo unspecified),3.67%,3.44%,3.01%
COc1ccc(C(=O)Nc2ccc3oc(-c4ccc(C(F)(F)F)cc4)cc3c2)cc1CCCN(C)C,1.78%,2.26%,0.34%
O=C(NCc1cccc2ccccc12)[C@@H]1CCCN1C(=O)c1ccc(O)c(-c2ccc(Cl)c(Cl)c2)c1,3.99%,2.59%,1.99%
CN1CCN(CCCN(Cc2ccc(-c3cccc(CNCc4ccc5c(c4)OCO5)c3)cc2)C(=O)CCC2CCCC2)CC1,2.35%,2.56%,-0.03%
CN1CCC(c2ccc(NC(=O)c3ccc(-c4cccc(C(F)(F)F)c4)o3)cc2)CC1,2.13%,1.69%,1.19%
CCn1cc(CN2CCCC(C(=O)Nc3ccc(-c4nc5ccccc5[nH]4)cc3)C2)c(C)n1 (stereo unspecified),3.61%,4.26%,3.25%
Cc1cc(F)ccc1Oc1nc(Nc2ccc(N3CCOCC3)c(F)c2)nc2c1S(=O)(=O)CCC2,6.48%,7.33%,2.35%
CN(C)C(=O)CC(=O)NCc1cccc(Cl)c1,6.99%,6.27%,7.23%
COc1ccc(-c2ccc(NC(=O)c3cccc(C#N)c3)cc2)cc1CN1CCCC(C(N)=O)C1 (stereo unspecified),3.09%,2.51%,5.2%
COc1cccc(Nc2nc(C)cc(Nc3cccc(C#N)c3)n2)c1,17.5%,19.2%,4.27%
